Reference: PubChem BioAssay AID1159580 (chemical genetic matrix, 2015)
Where “and” joins values, the source holds several entries; their conditions need not be identical. Equal values may be shown once. About 2,000 (36%) of roughly 5,500 compounds were called active. Roughly 18% stayed inconclusive and do not appear here. Cut-off read from the data, not from the text of the source: active = normalized growth mostly below about 0.91 (no sharp cut-off); inconclusive = no clear call, values can overlap the other calls; inactive = mostly above about 0.92. This is one part of the list.

Test: chemical genetic growth profiling, strain panel (AID 1159580);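 note: tested at 20 µM; growth read once vehicle control cultures reached saturation at 30 °C; 1 = growth at the plate median or of vehicle wells; lower values mean less growth of the strain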
Details: S. cerevisiae deletion strains, growth OD

Measured: normalized growth

CC(=O)Oc1ccccc1C(=O)Oc1ccccc1C(=O)O
inactive: locus YAL013W, strain DEP1, active compounds read low 0.989 | locus YAL021C, strain ccr4, active compounds read low 1.01 | locus YAL026C, strain drs2, active compounds read low 1.01 | locus YAL030W, strain snc1, active compounds read low 1 | locus YBL061C, strain skt5, active compounds read low 1 | locus YBR009C, strain hhf1, active compounds read low 1.01 | locus YBR021W, strain FUR4, active compounds read low 0.981 | locus YBR023C, strain chs3, active compounds read low 0.998 | locus YBR171W, strain sec66, active compounds read low 1 | locus YBR229C, strain ROT2, active compounds read low 0.992 | locus YBR231C, strain swc5, active compounds read low 0.995 | locus YBR279W, strain paf1, active compounds read low 1 | locus YCL011C, strain gbp2, active compounds read low 1.02 | locus YCL016C, strain dcc1, active compounds read low 1 | locus YCL029C, strain bik1, active compounds read low 0.98 | locus YCL069W, strain vba3, active compounds read low 1 | locus YCR088W, strain abp1, active compounds read low 1 | locus YDL005C, strain med2, active compounds read low 0.995 | locus YDL035C, strain GPR1, active compounds read low 1 | locus YDL040C, strain nat1, active compounds read low 1 | locus YDL074C, strain BRE1, active compounds read low 1.01 | locus YDL101C, strain DUN1, active compounds read low 0.997 | locus YDL134C, strain PPH21, active compounds read low 1.02 | locus YDL185W, strain tfp1, active compounds read low 0.987 | locus YDL192W, strain arf1, active compounds read low 0.993 | locus YDR001C, strain nth1, active compounds read low 1.01 | locus YDR069C, strain doa4, active compounds read low 0.996 | locus YDR101C, strain arx1, active compounds read low 0.994 | locus YDR137W, strain rgp1, active compounds read low 1 | locus YDR150W, strain NUM1, active compounds read low 0.996 | locus YDR159W, strain sac3, active compounds read low 0.962 | locus YDR162C, strain NBP2, active compounds read low 1.02 | locus YDR195W, strain ref2 0.962 | locus YDR297W, strain sur2, active compounds read low 1.01 | locus YDR318W, strain mcm21, active compounds read low 0.986 | locus YDR334W, strain swr1, active compounds read low 1 | locus YDR335W, strain msn5, active compounds read low 1 | locus YDR388W, active compounds read low 0.986 | locus YDR392W, strain spt3, active compounds read low 0.954 | locus YDR502C, strain sam2, active compounds read low 0.985 | locus YEL003W, strain gim4, active compounds read low 1.01 | locus YEL037C, strain rad23, active compounds read low 1 | locus YEL061C, strain CIN8 (second series), active compounds read low 1.01 | locus YEL061C, strain CIN8, active compounds read low 0.999 | locus YER015W, strain faa2, active compounds read low 0.997 | locus YER016W, strain bim1, active compounds read low 1 | locus YER110C, active compounds read low 0.98 | locus YER111C, strain swi4, active compounds read low 0.994 | locus YER155C, strain BEM2 (second series), active compounds read low 1.02 | locus YER155C, strain BEM2, active compounds read low 0.986 | locus YER167W, strain BCK2, active compounds read low 0.991 | locus YFR010W, strain ubp6, active compounds read low 1.02 | locus YGL078C, strain dbp3, active compounds read low 0.977 | locus YGL086W, strain mad1, active compounds read low 0.984 | locus YGL167C, strain pmr1, active compounds read low 0.996 | locus YGL173C, strain kem1, active compounds read low 1.02 | locus YGL227W, strain vid30, active compounds read low 0.998 | locus YGL240W, strain doc1, active compounds read low 0.978 | locus YGL248W, strain PDE1, active compounds read low 0.992 | locus YGL253W, strain hxk2, active compounds read low 0.996 | locus YGR078C, strain PAC10, active compounds read low 1.01 | locus YGR135W, strain pre9, active compounds read low 0.999 | locus YGR229C, strain SMI1, active compounds read low 1.01 | locus YGR252W, strain gcn5, active compounds read low 0.966 | locus YHR013C, strain ard1, active compounds read low 1.01 | locus YHR027C, strain rpn1, active compounds read low 0.985 | locus YHR030C, strain SLT2, active compounds read low 0.991 and 0.986 | locus YHR079C, strain IRE1 (second series), active compounds read low 0.983 | locus YHR079C, strain IRE1, active compounds read low 0.995 | locus YHR094C, strain hxt1, active compounds read low 0.98 | locus YHR129C, strain ARP1, active compounds read low 1 | locus YHR142W, strain chs7, active compounds read low 1.01 | locus YHR200W, strain rpn10, active compounds read low 0.97 | locus YIL066C, strain RNR3, active compounds read low 0.982 | locus YIL073C, strain SPO22, active compounds read low 0.975 | locus YIL125W, strain kgd1, active compounds read low 0.977 | locus YIR030C, strain dcg1, active compounds read low 0.983 | locus YJL092W, strain hpr5, active compounds read low 1.01 | locus YJL095W, strain BCK1 (second series), active compounds read low 0.997 | locus YJL095W, strain BCK1, active compounds read low 1.01 and 1 | locus YJL115W, strain asf1, active compounds read low 1.01 | locus YJL129C, strain trk1, active compounds read low 1.01 | locus YJL134W, strain LCB3, active compounds read low 0.992 | locus YJL154C, strain vps35, active compounds read low 1 | locus YJL164C, strain tpk1, active compounds read low 0.996 | locus YJL166W, strain qcr8, active compounds read low 1.01 | locus YJL168C, strain set2, active compounds read low 0.981 | locus YJL187C, strain SWE1 (second series), active compounds read low 0.993 | locus YJL187C, strain SWE1, active compounds read low 1.01 | locus YJR043C, strain POL32, active compounds read low 0.995 | locus YJR066W, strain TOR1, active compounds read low 0.905
